An excerpt weighted towards active compounds, which were near 4.8% of everything screened.
DAX1 inh-1 – inhibitors of DAX1 repression of SF-1 activated StAR promoter; HEK293T StAR-luciferase reporter, SF-1/DAX-1 repression relief; inhibition, % at 6.8 µM; 370,000 tested, 1.1% active; AID 652010;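 active = inhibition above the mean over all tested compounds plus 3 SD, cut at about 3.6% in these data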;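 note: higher inhibition means more luminescence from relief of DAX-1 repression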
DAX1 inh-2 – inhibitors of human orphan nuclear receptor DAX1 (NR0B1); HEK293 Gal4-DAX1 luciferase reporter, luminescence; P51843; 340,000 tested, 0.99% active; inhibition, % at 6.75 µM;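 active = inhibition above the mean over all tested compounds plus 3 SD, cut at about 4.2% in these data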;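 note: inhibition shows as a rise in luminescence from relieved DAX1 repression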
NR1D1 modulator – modulators of human Rev-erb alpha DNA binding; P20393; Rev-erbα–FITC-DNA binding, fluorescence polarization, 90 min; activity, % at 10 µM; 370,000 tested, 0.79% active;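 active = activity above about 14%, limit read from the data; passing the limit was not always enough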
Target sequence (P20393 whole entry, looked up): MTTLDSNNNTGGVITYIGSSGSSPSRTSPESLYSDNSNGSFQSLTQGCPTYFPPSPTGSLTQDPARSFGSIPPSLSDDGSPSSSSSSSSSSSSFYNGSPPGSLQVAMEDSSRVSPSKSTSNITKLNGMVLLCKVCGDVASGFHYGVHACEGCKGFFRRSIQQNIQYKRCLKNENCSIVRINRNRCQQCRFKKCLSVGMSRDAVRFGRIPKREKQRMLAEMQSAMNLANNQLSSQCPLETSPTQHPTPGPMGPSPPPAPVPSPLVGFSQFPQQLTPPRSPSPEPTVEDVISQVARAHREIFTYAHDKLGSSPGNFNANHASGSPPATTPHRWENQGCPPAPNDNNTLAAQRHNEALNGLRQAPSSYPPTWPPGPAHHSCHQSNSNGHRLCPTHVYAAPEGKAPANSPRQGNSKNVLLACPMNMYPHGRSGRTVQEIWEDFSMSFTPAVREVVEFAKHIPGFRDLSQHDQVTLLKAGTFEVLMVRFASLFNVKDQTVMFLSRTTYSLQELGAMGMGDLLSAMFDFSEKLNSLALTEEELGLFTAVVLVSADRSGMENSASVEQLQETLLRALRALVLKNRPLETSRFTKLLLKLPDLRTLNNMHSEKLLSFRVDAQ
hgDAF12 agonist – agonists of H. glycines DAF-12 nuclear receptor; HEK293 GAL4-hgDAF12 UAS-luciferase reporter, agonist luminescence; normalized to butyrate control; activation, % at 6.8 µM; 370,000 tested, 1.8% active; AID 687014;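 active = activation above a cutoff set at the mean of all screened compounds plus 3 SD, cut at about 10% in these data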
hcDAF12 agonist – activators of H. contortus DAF-12 nuclear receptor; AID 652067; 370,000 tested, 1.4% active; HEK293 hcDAF-12 lit1-tk-luc reporter, luminescence; 0% DMSO, 100% Δ7-dafachronic acid; activation, % at 6.8 µM;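 active = activation above the mean of all tested compounds plus 3 SD, cut at about 5.5% in these data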
ssDAF-12 act – activators of S. stercoralis DAF-12 nuclear receptor | activation, % at 6.8 µM | AID 652126 | HEK293 ssDAF-12/GRIP1 lit1-tk-luc reporter, luminescence; % of 3 µM dafachronic acid response | 370,000 tested, 1% active;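 active = activation above the mean over all tested compounds plus 3 SD, cut at about 0.9% in these data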
DAX1 conf – confirmation of human DAX1 (NR0B1) inhibitors; shares compounds with DAX1 inh-1; HEK293T StAR-promoter luciferase reporter, SF-1/DAX-1 repression; inhibition, % at 6.8 µM; 2,400 tested, 87% active;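 active = inhibition above the average of every tested compound plus 3 SD, cut at about 3.8% in these data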;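 note: active compounds raise luminescence by relieving repression of the StAR reporter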
SF1 AF2mut Luc – nonselective inhibitor or artifact in SF-1 mutant DAX1 counter-screen | shares compounds with DAX1 inh-1 | HEK293 StAR-luciferase, SF-1 AF2 mutant, luminescence | inhibition, % at 6.8 µM | 2,400 tested, 78% active | AID 652136;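 active = inhibition above the mean of all tested compounds plus 3 SD, cut at about 3% in these data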
LXRb hcDAF ctr – activates human LXR-beta, counter-screen for hcDAF-12 agonists; 3,400 tested, under 10 active; activation, % at 6.8 µM; HEK293 Gal4-LXR tk-luc reporter, luminescence, 24 h; normalized: DMSO 0%, positive control 100%; AID 743027; shares compounds with hcDAF12 agonist;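 active = mean percent activation of the reporter above a cutoff set as the average over tested compounds plus their standard deviation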
hcDAF12 conf – hcDAF-12 agonism, confirmation assay; shares compounds with hcDAF12 agonist; HEK293 hcDAF-12 lit1-tk-luc reporter, luminescence; % of Δ7-dafachronic acid response; activation, % at 6.8 µM; 3,400 tested, 61% active; AID 743032;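 active = mean activation across triplicate tests above the threshold derived from the earlier primary screen, cut at about 5.5% in these data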
hgDAF12 conf – hgDAF-12 agonism, confirmation assay. shares compounds with hgDAF12 agonist. HEK293 GAL4-hgDAF12 luciferase reporter, agonist mode; percent of butyrate response. activation, % at 6.8 µM. 3,300 tested, 80% active. AID 743050;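 active = mean activation over triplicate wells above the hit cutoff derived from the earlier primary screen, cut at about 11% in these data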
LXR ag 2 – activates human LXR-beta, counter-screen for DAF-12 agonists; shares compounds with hgDAF12 agonist; HEK293 Gal4-LXR luciferase reporter, 24 h; activation, % at 6.8 µM; 3,300 tested, under 10 active;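 active = mean activation of the triplicate above a set limit carried over from the primary screen, none filed active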
Large screens that a line does not name were inactive (follow-up assays come after a bar, where shown).

CCOc1ccc(NC(=O)C(c2ccccn2)N(C(=O)CCl)c2ccc(OCC)cc2)cc1 (stereo not given)	none (no result: DAX1 inh-1, NR1D1 modulator, hgDAF12 agonist, hcDAF12 agonist, ssDAF-12 act)
Cc1ccccc1C1CCC2(CC1)CCN(CC[C@@H](O)c1ccccc1)C2=O (stereo not given in full)	none (no result: DAX1 inh-1, DAX1 inh-2)
COc1cccc(CNC(=O)[C@H]2CCCN2C(=O)[C@H]2CCCN2C(=O)c2ccccc2C(F)(F)F)c1	none (no result: DAX1 inh-2)
OC(c1ccccc1)(c1nc(-c2ccc3ccccc3c2)cs1)C(F)(F)F (stereo not given)	none (no result: DAX1 inh-2)
Cc1cc(O)c(C=Nc2ccc(Cl)cn2)c(=O)o1	none
COc1ccc2oc(=O)c(C(=O)Nc3cccc(C(C)=O)c3)cc2c1	none
Cc1[nH]c2ccccc2c1CC(=O)Nc1ccc(Nc2cccnc2)c(-c2ccc(C(C)(C)C)cc2)c1	none (no result: DAX1 inh-2)
Cc1ccc2cc3c(N)c(C(=O)N4CCOCC4)sc3nc2c1	DAX1 inh-1 5.6, DAX1 inh-2 5.1, hgDAF12 agonist 16, hcDAF12 agonist 6.2, ssDAF-12 act 1.0 | DAX1 conf 12 | SF1 AF2mut Luc 5.9 | hgDAF12 conf inactive | LXR ag 2 inactive
CCOC(=O)C1CCCN(C(=O)c2cc(-c3ccc(C)cc3)on2)C1 (stereo not given)	none
O=C(CCCc1ccccc1)Nc1ccc2c(c1)OCCO2	DAX1 inh-1 6.1, hgDAF12 agonist 22.3, hcDAF12 agonist 8.2 | DAX1 conf 9.0 | SF1 AF2mut Luc 4.9 | LXRb hcDAF ctr inactive | hcDAF12 conf 9.1 | hgDAF12 conf 15.1 | LXR ag 2 inactive
CCOc1ccc(-c2nnc(SCC(=O)N3CCNC3=O)o2)cc1	DAX1 inh-1 6.2, hgDAF12 agonist 13.9, hcDAF12 agonist 6.2 | DAX1 conf 11.9 | SF1 AF2mut Luc 5.3 | hgDAF12 conf 15.0 | LXR ag 2 inactive
Cc1ccc(C(C#N)=Cc2ccc3c(c2)OCO3)cc1	DAX1 inh-1 6.8, hgDAF12 agonist 18 | DAX1 conf 11 | SF1 AF2mut Luc 5.0 | hgDAF12 conf 21 | LXR ag 2 inactive
C/C(CC(=O)Nc1ccc2c(c1)OCCO2)=N\NC(=O)c1ccccn1	DAX1 inh-1 6.4, hgDAF12 agonist 15.4, hcDAF12 agonist 6.2 | DAX1 conf inactive | SF1 AF2mut Luc inactive | hgDAF12 conf inactive | LXR ag 2 inactive
COCCn1c(SCC(=O)N2CCCC2)nc2c([nH]c3ccccc32)c1=O	none
CC(C)c1ccc(Nc2ncccc2C(=O)O)cc1	DAX1 inh-1 6.4, hgDAF12 agonist 22, hcDAF12 agonist 6.0 | DAX1 conf 15 | SF1 AF2mut Luc 7.4 | hgDAF12 conf 21 | LXR ag 2 inactive
Cc1ccc(-c2nc3ccc(C)cn3c2Cc2ccccn2)cc1	DAX1 inh-1 5.8, hgDAF12 agonist 14 (no result: DAX1 inh-2) | DAX1 conf 10 | SF1 AF2mut Luc 4.5 | hgDAF12 conf inactive | LXR ag 2 inactive
Cc1cc2c(nc1C)CCCN2S(=O)(=O)c1ccc(C(F)(F)F)cc1	none (no result: DAX1 inh-2)
COc1ccc(-c2cn3cc(C)ccc3n2)cc1OC	DAX1 inh-1 4.9, hgDAF12 agonist 19 | DAX1 conf 12 | SF1 AF2mut Luc 6.6 | hgDAF12 conf 18 | LXR ag 2 inactive
COC(=O)C1=C(C)N(C)C(=NCc2ccc(C(F)(F)F)cc2)NC1c1cccc(F)c1 (stereo not given)	none (no result: DAX1 inh-2)
COc1ccc(/C=N/Nc2cc(OC)ncn2)cc1	DAX1 inh-1 6.5, hgDAF12 agonist 14, hcDAF12 agonist 9.2, ssDAF-12 act 2.2 | DAX1 conf 15 | SF1 AF2mut Luc 7.2 | LXRb hcDAF ctr inactive | hcDAF12 conf 9.4 | hgDAF12 conf 16 | LXR ag 2 inactive
O=S(=O)(Nc1nc2ccccc2nc1Cl)c1ccc(F)cc1	none
CC(C)Oc1cccc(C(=O)NC2=NCCS2)c1	DAX1 inh-1 5.0, hgDAF12 agonist 15 | DAX1 conf 5.9 | SF1 AF2mut Luc 4.1 | hgDAF12 conf 11 | LXR ag 2 inactive
OC[C@H]1O[C@@H](Oc2ccc(O)cc2)[C@H](O)[C@@H](O)[C@@H]1O	none
CC1CCCCN1S(=O)(=O)c1ccc(C(=O)Nc2ccccc2-c2nc3ccccc3[nH]2)cc1 (stereo not given)	none
CC(=O)N1c2ccccc2C(C)=NCC1C(=O)NC1CCCCC1 (stereo not given)	none (no result: DAX1 inh-2)
c1ccc(-c2csc(CN3CCCCC3)n2)cc1	DAX1 inh-1 5.3, hgDAF12 agonist 19, hcDAF12 agonist 7.1, ssDAF-12 act 0.9 | DAX1 conf 8.2 | SF1 AF2mut Luc 4.8 | LXRb hcDAF ctr inactive | hcDAF12 conf 9.2 | hgDAF12 conf 18 | LXR ag 2 inactive
CCCC#Cc1ccc(CC[C@H]2O[C@H]3CC[C@H](CO)O[C@H]3C[C@H]2NC(=O)CN2CCOCC2)cc1	none (no result: DAX1 inh-2)
CSc1ccc(/C=C/C(=O)Nc2ccccc2)cc1	DAX1 inh-1 14.4, hgDAF12 agonist 13.7, hcDAF12 agonist 10.7 | DAX1 conf 6.8 | SF1 AF2mut Luc 4.3 | LXRb hcDAF ctr inactive | hcDAF12 conf 7.4 | hgDAF12 conf 15.9 | LXR ag 2 inactive
O=C(CSC(=S)N1CCCC1)c1ccccc1	DAX1 inh-1 9.6, hgDAF12 agonist 18 | DAX1 conf 9.5 | SF1 AF2mut Luc 7.4 | hgDAF12 conf 14 | LXR ag 2 inactive
CC(=O)c1cc(-c2ccccc2)c(=O)n2c1CCC2	none (no result: DAX1 inh-2)
